According to PubChem BioAssay (NCI):
The panel holds about 83,000 compounds, 20% with a hit somewhere; the sample as a whole holds those more often.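 Each cell line was grown in a 96-well plate and treated with one concentration of compound for 48 hours. Values below 10 were considered active.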 Values without a mark were called inactive. Calls of active or inactive are those of the source.

How the values were obtained:
Experiment in all cases: NCI-60 one-dose screen, 48 h (100 = growth as untreated, 0 = no growth, -100 = all killed)
Conditions in all cases: 10 µM unless noted
HCT-15 colon = system: HCT-15 colon
HT29 colon = system: HT29 colon
SNB-75 CNS = system: SNB-75 CNS
SNB-19 CNS = system: SNB-19 CNS
U251 CNS = system: U251 CNS
PC-3 prostate = system: PC-3 prostate
SK-MEL-5 melanoma = system: SK-MEL-5 melanoma
UACC-62 melanoma = system: UACC-62 melanoma
LOX IMVI melanoma = system: LOX IMVI melanoma
SK-MEL-28 melanoma = system: SK-MEL-28 melanoma
SK-MEL-2 melanoma = system: SK-MEL-2 melanoma
EKVX NSCLC = system: EKVX NSCLC
SN12C renal = system: SN12C renal
UO-31 renal = system: UO-31 renal
TK-10 renal = system: TK-10 renal
ACHN renal = system: ACHN renal
CAKI-1 renal = system: CAKI-1 renal
A498 renal = system: A498 renal
CCRF-CEM leukemia = system: CCRF-CEM leukemia

Compound | growth (HCT-15 colon) | growth (HT29 colon) | growth (SNB-75 CNS) | growth (SNB-19 CNS) | growth (U251 CNS) | growth (PC-3 prostate) | growth (SK-MEL-5 melanoma) | growth (UACC-62 melanoma) | growth (LOX IMVI melanoma) | growth (SK-MEL-28 melanoma) | growth (SK-MEL-2 melanoma) | growth (EKVX NSCLC) | growth (SN12C renal) | growth (UO-31 renal) | growth (TK-10 renal) | growth (ACHN renal) | growth (CAKI-1 renal) | growth (A498 renal) | growth (CCRF-CEM leukemia)
COc1ccc(C(=O)OC2C(OC3C(O)COC(O[C@H]4C[C@H]5[C@@H]6CC=C7C[C@@H](O)CC[C@]7(C)[C@H]6CC[C@]5(C)[C@H]4[C@H](C)C(=O)CCC(C)C)C3OC(=O)C(C)C)OCC(O)C2O)cc1 (stereo partly specified) | -8.16% (active) | 12.1% | 21.4% | 27.8% | 2.54% (active) | 2.36% (active) | -36.3% (active) | -35.6% (active) | -17.5% (active) | -49.6% (active) | -37.2% (active) | 30.2% | 57.3% | -15.2% (active) | 8.54% (active) | 36.6% | 3.21% (active) | -61.2% (active) | -21.8% (active)
O=C(CCCN1CCC(O)(c2ccc(Br)cc2)CC1)c1ccc(F)cc1 | 49.8% | 22.1% | 67.7% | 78.4% | 64.4% | 69.7% | -1.83% (active) | 43.6% | 53.7% | 74.6% | 100% | 91% | 72.8% | 45.6% | 96.6% | 72.5% | 82.1% | 82.2% | 63.8%
CCCCCCCCCCCC1=NC(C)(C)CN1CCO | 18% | -25.2% (active) | 65.2% | 100% | 21.8% | 42.5% | 58.9% | -14.3% (active) | 6.59% (active) | 68.5% | 87.8% | 68.7% | 72.6% | 68.3% | 92.6% | 78.2% | 75% | 95.4% | 23.5%
Cn1c(=O)c2c(nc(N/N=C/c3ccccc3Cl)n2C)n(C)c1=O | 105% | 93.6% | 93.6% | 108% | 101% | 99.3% | 109% | 104% | 98.2% | 122% | 81.6% | 106% | 99% | 81.5% | 101% | 103% | 97.8% | 170% | 94.5%
O=[N+]([O-])c1ccc(N/N=C\c2ccc(O)cc2O)nc1 | 29.8% | 90.2% | 53.6% | 58.6% | 28.4% | 49.5% | 13.7% | 43.9% | 24.7% | 64.1% | 28.9% | 29.3% | 50.9% | 28.1% | 22.7% | 26.8% | 4.77% (active) | 107% | 18.8%
CCOC(=O)c1ccc2c(c1)[n+](=O)c(C(=O)c1ccc3ccccc3c1)c(C(F)(F)F)n2[O-] | -96.1% (active) | -97.4% (active) | -100% (active) | -85.5% (active) | -100% (active) | -99.2% (active) | -100% (active) | -97.2% (active) | -97.5% (active) | -96.3% (active) | -83.5% (active) | -56.8% (active) | -99.2% (active) | -96% (active) | -89.7% (active) | -100% (active) | -93.8% (active) | -62.4% (active) | –
O=C1/C(=C/N2N=C(c3ccc(Cl)cc3)CC2c2ccccc2O)SC(=S)N1c1cccc(C(F)(F)F)c1 (stereo unspecified) | 43.5% | 37.6% | 38.4% | 71% | 45.1% | 23.6% | 79.7% | 52.3% | 48.3% | 73.9% | 90.7% | 52.5% | 52.6% | 24.9% | 78.3% | 55.3% | 55.5% | 65.8% | 30%
O=C(Nc1ccc(Br)cc1)Nc1cccc(Br)c1 | 15.4% | 28.2% | 85% | 29.2% | 28.4% | 4.68% (active) | 65.3% | 5.82% (active) | 33% | 43.7% | 26% | 41% | 32.5% | 34.9% | 29.2% | 14.9% | 50.3% | 21.4% | 15.6%
